Inconclusive results are not listed. A call without a number means that no potency is given here. The source holds several records for some structures; these can differ, active in one and inactive in another. Calls of active or inactive are those of the source. Unless noted, calls come from the whole dose curve; as a rule, active = well fitted curve in the direction sought with a large enough effect in the repeat runs; inconclusive = weak or mixed curves; inactive = no such curve, though single readings can be large; an effect the other way counts as inactive or inconclusive.
Tests used:
[1] = qHTS assay to identify aromatase inhibitors - cell viability counter screen (AID 743084);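 note: cells stimulated with testosterone during compound exposure; nearly all actives have a fitted effect of over 55% in size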; note: potency is the fitted concentration of half-maximal effect
[2] = biological target: Aryl hydrocarbon receptor (Homo sapiens) (UniProt P35869); assay: qHTS assay to identify small molecule that activate the aryl hydrocarbon receptor (AhR) signaling pathway (AID 743085); note: nearly all actives have a fitted effect of over 15% in size; note: potency is the fitted concentration of half-maximal effect;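 for activation: HG2L7.5c1 human HepG2 liver cells with stably integrated DRE-driven firefly reporter; series mostly up to about 70 µM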
Sequence of Aryl hydrocarbon receptor (Homo sapiens) (P35869 whole entry, looked up): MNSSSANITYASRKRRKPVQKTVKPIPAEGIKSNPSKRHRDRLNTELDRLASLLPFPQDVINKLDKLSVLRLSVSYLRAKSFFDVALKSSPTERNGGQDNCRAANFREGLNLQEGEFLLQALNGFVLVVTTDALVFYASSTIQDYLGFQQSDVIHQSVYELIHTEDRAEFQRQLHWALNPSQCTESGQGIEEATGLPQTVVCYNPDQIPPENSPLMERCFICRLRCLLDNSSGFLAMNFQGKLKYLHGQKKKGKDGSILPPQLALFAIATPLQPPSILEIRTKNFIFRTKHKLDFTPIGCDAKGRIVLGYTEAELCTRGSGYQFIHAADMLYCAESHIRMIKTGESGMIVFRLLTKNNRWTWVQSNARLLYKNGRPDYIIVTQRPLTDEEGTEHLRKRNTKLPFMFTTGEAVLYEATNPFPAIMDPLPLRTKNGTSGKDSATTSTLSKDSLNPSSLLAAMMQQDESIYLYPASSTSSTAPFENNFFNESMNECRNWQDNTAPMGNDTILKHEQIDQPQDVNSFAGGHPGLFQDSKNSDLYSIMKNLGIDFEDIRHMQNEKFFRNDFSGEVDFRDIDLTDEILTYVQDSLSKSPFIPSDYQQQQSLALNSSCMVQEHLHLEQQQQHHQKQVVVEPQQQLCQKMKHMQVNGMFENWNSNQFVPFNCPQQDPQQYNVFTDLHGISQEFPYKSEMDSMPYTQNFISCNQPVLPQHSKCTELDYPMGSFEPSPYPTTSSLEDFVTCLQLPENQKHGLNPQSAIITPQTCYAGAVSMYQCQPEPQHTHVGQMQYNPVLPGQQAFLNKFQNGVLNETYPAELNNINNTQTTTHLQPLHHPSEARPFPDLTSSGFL
Summary of the method: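 Luminescence (ONE-Glo) from a dioxin-responsive-element luciferase reporter in HG2L7.5c1 HepG2 cells after 24 hr compound exposure at 37C; viability measured by CellTiter-Fluor fluorescence beforehand.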

[3] = qHTS assay to identify small molecule that activate the aryl hydrocarbon receptor (AhR) signaling pathway - cell viability counter screen (AID 743086); note: nearly all actives have a fitted effect of over 45% in size; note: potency is the fitted concentration of half-maximal effect
Summary of the method: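 HepG2-AhR-luc (HG2L7.5c1) cells, 4000/well, treated 24 h at 37 C with compound; viability measured as CellTiter-Fluor fluorescence after 30 min in the same wells as the luciferase read.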

[4] = biological target: Peroxisome proliferator-activated receptor gamma (Homo sapiens) (UniProt P37231); assay: qHTS assay to identify small molecule agonists of the peroxisome proliferator-activated receptor gamma (PPARg) signaling pathway (AID 743094; active = well fitted activation curve with a large enough effect in the signal ratio in the repeat runs, not every such curve was filed as active; the % refers to the signal ratio)
Sequence of Peroxisome proliferator-activated receptor gamma (Homo sapiens) (P37231 whole entry, looked up): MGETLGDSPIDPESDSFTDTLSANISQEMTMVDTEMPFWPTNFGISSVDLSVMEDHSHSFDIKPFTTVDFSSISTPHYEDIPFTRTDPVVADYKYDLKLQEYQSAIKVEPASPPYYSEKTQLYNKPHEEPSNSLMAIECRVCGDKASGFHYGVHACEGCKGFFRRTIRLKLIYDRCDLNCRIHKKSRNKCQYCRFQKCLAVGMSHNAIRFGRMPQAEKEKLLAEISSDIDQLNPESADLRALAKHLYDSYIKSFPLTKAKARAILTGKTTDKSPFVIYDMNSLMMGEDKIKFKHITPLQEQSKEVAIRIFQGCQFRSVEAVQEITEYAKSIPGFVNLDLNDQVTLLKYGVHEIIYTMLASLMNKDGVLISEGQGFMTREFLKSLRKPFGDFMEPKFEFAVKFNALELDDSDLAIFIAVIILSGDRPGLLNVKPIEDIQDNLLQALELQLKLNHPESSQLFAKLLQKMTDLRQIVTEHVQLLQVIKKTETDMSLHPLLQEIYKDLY
Summary of the method: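 Cells from the PPARg UAS-bla HEK293H line are plated and incubated 5 h at 37C. Compounds in DMSO are pinned in and left 17 h at 37C. LiveBLAzer B/G substrate is then added for 1 h at room temperature before fluorescence is measured.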

[5] = qHTS assay for small molecule agonists of the antioxidant response element (ARE) signaling pathway - cell viability counter screen (AID 743203; calls by dose curve; note: nearly all actives have a fitted effect of over 55% in size; note: potency is the fitted concentration of half-maximal effect)
Summary of the method: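 Cytotoxicity was tested in parallel with the ARE reporter screen. ARE-bla HepG2 cells were exposed to compounds for 16 hrs, and viability was taken from CellTiter-Glo luminescence.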

[6] = qHTS assay for small molecule activators of the heat shock response signaling pathway - cell viability counter screen (AID 743209); note: nearly all actives have a fitted effect of over 50% in size
Summary of the method: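 Cytotoxicity counter screen run in parallel with the HSE beta-lactamase reporter, using the same wells. HeLa HSE-bla cells received compound for 5 h at 37 C; ATP-based CellTiter-Glo luminescence was measured after 30 min at room temperature.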

[7] = qHTS assay for small molecule activators of the heat shock response signaling pathway (AID 743210; active = well fitted activation curve with a large enough effect in the signal ratio in the repeat runs, with a control signal flat, not every such curve was filed as active; the % refers to the signal ratio; note: potency is the fitted concentration of half-maximal effect;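 for activation: HeLa cells with beta-lactamase reporter driven by heat shock elements; series mostly up to about 63 µM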)
Summary of the method: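 Following overnight attachment, HSE-bla HeLa cells received test compounds for 5 h at 37 C; beta-lactamase activity was then detected via FRET substrate fluorescence.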

[8] = qHTS assay to identify small molecule agonists of the peroxisome proliferator-activated receptor delta (PPARd) signaling pathway - cell viability counter screen (AID 743211); note: nearly all actives have a fitted effect of over 55% in size; note: potency is the fitted concentration of half-maximal effect
Summary of the method: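 Viability was measured as CellTiter-Glo luminescence (30 min, room temperature) in the same wells as the beta-lactamase readout. GeneBLAzer PPARd UAS-bla HEK293H cells received compound after 5 h plating and were incubated 17 h at 37 C.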

[9] = qHTS assay to identify small molecule antagonists of the peroxisome proliferator-activated receptor delta (PPARd) signaling pathway - cell viability counter screen (AID 743213); note: nearly all actives have a fitted effect of over 50% in size; note: potency is the fitted concentration of half-maximal effect
Summary of the method: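 CellTiter-Glo was added to PPARd-bla HEK293H wells following 17 h compound treatment in the presence of 300 nM L165041. Luminescence was recorded after 30 min at room temperature.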

[10] = qHTS assay to identify small molecule agonists of the farnesoid-X-receptor (FXR) signaling pathway - cell viability counter screen (AID 743218); note: nearly all actives have a fitted effect of over 45% in size; note: potency is the fitted concentration of half-maximal effect
Summary of the method: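 Cells were seeded, left 5 h at 37 C and 5% CO2, then dosed with compound in DMSO for 16 h. After the beta-lactamase FRET read, CellTiter-Glo was added and luminescence measured 30 min later.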

[11] = qHTS assay to identify small molecule antagonists of the farnesoid-X-receptor (FXR) signaling pathway - cell viability counter screen (AID 743221; active = well fitted cell-killing curve with a large enough effect in the repeat runs, not every such curve was filed as active; note: nearly all actives have a fitted effect of over 50% in size; note: potency is the fitted concentration of half-maximal effect)
Summary of the method: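 Cytotoxicity counter screen run in the FXR-bla reporter wells: HEK 293T cells exposed to compound with 50 uM (final) chenodeoxycholic acid for 16 h, 37 C, then viability measured by CellTiter-Glo luminescence after 30 min, room temperature.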

[12] = biological target: Vitamin D3 receptor (Homo sapiens) (UniProt P11473); assay: qHTS assay to identify small molecule agonists of the vitamin D receptor (VDR) signaling pathway (AID 743222; calls by dose curve)
Sequence of Vitamin D3 receptor (Homo sapiens) (P11473 whole entry, looked up): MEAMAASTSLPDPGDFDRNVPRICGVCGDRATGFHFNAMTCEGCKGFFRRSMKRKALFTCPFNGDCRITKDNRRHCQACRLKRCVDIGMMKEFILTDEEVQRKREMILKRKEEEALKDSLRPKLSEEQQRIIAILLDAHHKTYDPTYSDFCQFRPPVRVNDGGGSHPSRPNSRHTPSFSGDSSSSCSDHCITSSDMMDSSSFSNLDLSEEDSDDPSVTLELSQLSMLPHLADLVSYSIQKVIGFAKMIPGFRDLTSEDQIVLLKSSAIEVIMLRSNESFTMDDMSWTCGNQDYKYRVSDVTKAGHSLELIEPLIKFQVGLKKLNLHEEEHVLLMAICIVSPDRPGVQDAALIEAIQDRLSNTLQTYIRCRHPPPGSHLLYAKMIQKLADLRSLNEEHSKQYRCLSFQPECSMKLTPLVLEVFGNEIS
Summary of the method: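 Cells carrying a VDR-driven beta-lactamase reporter are seeded at 2,000 per well and rested 4 h. Compounds in DMSO are added for 16 h at 37C, and FRET substrate fluorescence is measured after 2 h at room temperature.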

[13] = biological target: Vitamin D3 receptor (Homo sapiens) (UniProt P11473); assay: qHTS assay to identify small molecule antagonists of the vitamin D receptor (VDR) signaling pathway (AID 743223; active = well fitted inhibition curve with a large enough effect in the signal ratio in the repeat runs, not every such curve was filed as active; the % refers to the signal ratio)
Summary of the method: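 Antagonist mode: compound added to VDR-bla cells alongside agonist 1alpha,25-dihydroxyvitamin D3 (3 nM final), incubation 16 h at 37C. Read-out is LiveBLAzer FRET fluorescence, 2 h at room temperature.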

[14] = biological target: Peroxisome proliferator-activated receptor gamma (Homo sapiens) (UniProt P37231); assay: qHTS assay to identify small molecule antagonists of the peroxisome proliferator-activated receptor gamma (PPARg) signaling pathway (AID 743191; calls by dose curve; note: series mostly up to about 63 µM; nearly all actives have a fitted effect of over 30% in size)
Summary of the method: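 GeneBLAzer PPARg UAS-bla HEK293H cells, 5 h post-plating, exposed to compounds 17 h at 37C. LiveBLAzer B/G FRET substrate added for 1 h at room temperature; beta-lactamase reporter read by fluorescence intensity.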

[15] = qHTS assay to identify small molecule antagonists of the peroxisome proliferator-activated receptor gamma (PPARg) signaling pathway - cell viability counter screen (AID 743194); note: nearly all actives have a fitted effect of over 55% in size
Summary of the method: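 Cytotoxicity counter screen in PPARg-bla HEK293H cells, same wells as reporter assay. Compounds plus 50 nM rosiglitazone (final) for 17 h at 37 C, then viability read by CellTiter-Glo luminescence.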

[16] = biological target: Peroxisome proliferator-activated receptor delta (Homo sapiens) (UniProt Q03181); assay: qHTS assay to identify small molecule agonists of the peroxisome proliferator-activated receptor delta (PPARd) signaling pathway (AID 743212; calls by dose curve)
Sequence of Peroxisome proliferator-activated receptor delta (Homo sapiens) (Q03181 whole entry, looked up): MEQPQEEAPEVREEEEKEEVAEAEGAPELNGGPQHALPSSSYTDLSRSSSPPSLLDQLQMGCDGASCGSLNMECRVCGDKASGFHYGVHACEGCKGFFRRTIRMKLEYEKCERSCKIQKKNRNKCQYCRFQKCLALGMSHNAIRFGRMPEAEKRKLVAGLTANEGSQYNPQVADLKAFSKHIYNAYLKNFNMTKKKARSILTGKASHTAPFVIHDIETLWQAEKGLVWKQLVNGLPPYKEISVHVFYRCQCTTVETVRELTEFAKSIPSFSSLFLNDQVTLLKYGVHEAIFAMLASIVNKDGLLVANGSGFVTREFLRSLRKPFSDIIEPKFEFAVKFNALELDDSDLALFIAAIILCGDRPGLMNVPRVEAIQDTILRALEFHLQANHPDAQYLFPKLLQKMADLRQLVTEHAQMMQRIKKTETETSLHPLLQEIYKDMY
Summary of the method: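 Tox21 library screened in GeneBLAzer PPARd UAS-bla HEK293H cells. After compound treatment at 37 C, a FRET-based beta-lactamase substrate was applied for 2 h and fluorescence recorded.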

[17] = biological target: Bile acid receptor (Homo sapiens) (UniProt Q96RI1); assay: qHTS assay to identify small molecule antagonists of the farnesoid-X-receptor (FXR) signaling pathway (AID 743217; active = well fitted inhibition curve with a large enough effect in the signal ratio in the repeat runs, not every such curve was filed as active; the % refers to the signal ratio; note: potency is the fitted concentration of half-maximal effect)
Sequence of Bile acid receptor (Homo sapiens) (Q96RI1 whole entry, looked up): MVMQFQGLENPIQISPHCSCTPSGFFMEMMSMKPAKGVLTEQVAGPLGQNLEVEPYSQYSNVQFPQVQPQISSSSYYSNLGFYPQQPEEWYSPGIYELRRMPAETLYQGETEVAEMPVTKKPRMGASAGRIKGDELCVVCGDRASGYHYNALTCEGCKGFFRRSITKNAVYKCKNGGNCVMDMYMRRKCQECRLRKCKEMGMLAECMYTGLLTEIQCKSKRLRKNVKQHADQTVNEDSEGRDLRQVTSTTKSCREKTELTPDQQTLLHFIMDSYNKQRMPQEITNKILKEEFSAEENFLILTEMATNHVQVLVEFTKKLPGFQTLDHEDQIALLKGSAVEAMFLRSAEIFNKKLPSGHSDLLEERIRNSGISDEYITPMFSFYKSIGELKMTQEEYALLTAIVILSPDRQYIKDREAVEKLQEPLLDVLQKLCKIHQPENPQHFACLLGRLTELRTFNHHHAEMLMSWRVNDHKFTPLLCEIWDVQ
Summary of the method: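 Cells carrying a UAS-driven beta-lactamase reporter (GeneBLAzer FXR-UAS-bla HEK 293T) were plated and rested 5 h at 37 °C. Compounds in DMSO were added alongside chenodeoxycholic acid agonist at 50 uM final and left 16 h at 37 °C before FRET substrate readout.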

[18] = biological target: Bile acid receptor (Homo sapiens) (UniProt Q96RI1); assay: qHTS assay to identify small molecule agonists of the farnesoid-X-receptor (FXR) signaling pathway (AID 743220; active = well fitted activation curve with a large enough effect in the signal ratio in the repeat runs, not every such curve was filed as active; the % refers to the signal ratio)
Summary of the method: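 FXR-UAS-bla HEK 293T cells carrying a UAS-driven beta-lactamase reporter were plated for 5 h at 37C/5% CO2, then exposed to DMSO-dissolved Tox21 10K compounds for 16 h at 37C. A LiveBLAzer B/G FRET substrate was loaded for 2 h at room temperature before fluorescence reading.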

[19] = qHTS assay for small molecule agonists of the antioxidant response element (ARE) signaling pathway (AID 743202; active = well fitted activation curve with a large enough effect in the signal ratio in the repeat runs, not every such curve was filed as active; the % refers to the signal ratio; note: potency is the fitted concentration of half-maximal effect)
Summary of the method: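 HepG2 ARE-bla cells; 16 h treatment at 37 C; FRET-based beta-lactamase fluorescence read after 2 h substrate incubation at room temperature.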

[20] = biological target: Peroxisome proliferator-activated receptor delta (Homo sapiens) (UniProt Q03181); assay: qHTS assay to identify small molecule antagonists of the peroxisome proliferator-activated receptor delta (PPARd) signaling pathway (AID 743215; active = well fitted inhibition curve with a large enough effect in the signal ratio in the repeat runs, not every such curve was filed as active; the % refers to the signal ratio;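 note: cells stimulated with agonist L165041 at 300 nM final during compound exposure; series mostly up to about 62 µM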)
Summary of the method: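 Cells: HEK293H with a UAS-driven beta-lactamase reporter responsive to PPARd. Compounds were co-added with L165041 (300 nM, final) and incubated 17 h at 37 C before a 2 h room-temperature FRET substrate step and fluorescence reading.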

Compound	Potency [1]	Potency [2]	Potency [3]	Potency [4]	Potency [5]	Potency [6]	Potency [7]	Potency [8]	Potency [9]	Potency [10]	Potency [11]	Potency [12]	outcome [13]	Potency [14]	Potency [15]	Potency [16]	Potency [17]	Potency [18]	Potency [19]	Potency [20]
O=C(O)c1ccco1	inactive	inactive	inactive	inactive	inactive	inactive	inactive	inactive	inactive	inactive	inactive	inactive	inactive							
O=C(c1ccc(F)cc1)C1CCN(CCn2c(=S)[nH]c3ccccc3c2=O)CC1	inactive	inactive	inactive		inactive		19.6 µM (active)			inactive				inactive	inactive					
COS(=O)(=O)C(F)(F)F	inactive	inactive	inactive	inactive	inactive	inactive				inactive	inactive				inactive	inactive	inactive	inactive		
CC1=CC[C@H](C(C)C)C=C1	inactive	inactive	inactive	inactive	inactive	inactive	inactive		inactive	inactive	49 µM (active)				inactive				54.5 µM (active)	
CC(=O)[O][Al]	inactive	inactive	inactive		inactive	inactive		inactive	inactive	inactive	inactive				inactive				inactive	
Nc1ccc(N)c2c1C(=O)c1ccccc1C2=O	17.2 µM (active)	6.11 µM (active)	21.7 µM (active)	inactive	inactive	inactive	inactive	inactive	inactive		inactive	inactive	inactive		inactive	inactive				
CCCCO	inactive	inactive	inactive		inactive	inactive	inactive	inactive	inactive	inactive	inactive	inactive	inactive		inactive		inactive			
O=CC1CC=CCC1 (configuration not stated)	inactive	inactive		inactive	inactive	inactive	inactive	inactive	inactive	inactive	inactive	inactive			inactive	inactive		inactive	inactive	inactive
CC(CC=O)c1ccccc1 (configuration not stated)	inactive	inactive		inactive	inactive	inactive	inactive	inactive	inactive		inactive		inactive	inactive	inactive	inactive			inactive	inactive
COc1ccc(C(=O)N2CCN(CC(=O)N3CCOCC3)CC2)cc1	inactive	inactive		inactive	inactive		inactive	inactive	inactive	inactive	inactive	inactive	inactive	inactive	inactive				inactive	
Nc1c(CC(=O)O)cccc1C(=O)c1ccc(Br)cc1	inactive	inactive	inactive			inactive			inactive	inactive	inactive				inactive		inactive	inactive		
O=C(Nc1ccc(S(=O)(=O)N2CCOCC2)cc1)c1cc(Cl)ccc1NS(=O)(=O)c1ccc(Cl)s1	inactive	inactive	inactive		13.3 µM (active)	inactive			13.3 µM (active)	6.68 µM (active)								inactive		
CCCCC(=O)OCC(=O)[C@H]1[C@H](C)C[C@H]2[C@@H]3C[C@H](F)C4=CC(=O)C=C[C@]4(C)[C@@]3(F)[C@@H](O)C[C@@]21C	inactive	inactive		inactive	inactive	inactive		inactive	inactive	inactive	inactive	inactive			inactive				inactive	
OC(CN1CCC(Cc2ccc(F)cc2)CC1)c1ccc(Cl)cc1 (configuration not stated)	inactive	inactive		inactive		inactive		inactive	inactive	inactive	inactive			inactive	inactive		inactive	inactive		
OC[C@H]1O[C@@H](OCCc2ccc(O)cc2)[C@H](O)[C@@H](O)[C@@H]1O	inactive	inactive		inactive	inactive	inactive	inactive	inactive	inactive	inactive	inactive	inactive		inactive	inactive	inactive	inactive	inactive		
CCOC(=O)C1=C[C@]2(CC)CCCN3CCc4c(n1c1ccccc41)[C@@H]32	inactive	11.9 µM (active) and inactive		inactive	inactive	inactive						inactive		inactive	inactive				inactive	
CCc1c(C(=O)NN2CCCCC2)nn(-c2ccc(Cl)cc2Cl)c1-c1ccc(Br)cc1	inactive	inactive	inactive			inactive		12.3 µM (active)		24.5 µM (active)	24.5 µM (active)									
O=C(OCCCCCCOC(=O)c1ccccc1)c1ccccc1	inactive	inactive	inactive		inactive		57.1 µM (active)			inactive	inactive		inactive		inactive	inactive	inactive	inactive		
c1ccc(-c2ccccn2)nc1	inactive	inactive	inactive		inactive	inactive		inactive	inactive	inactive	inactive	inactive	inactive		inactive	inactive				
NC(=O)C(c1ccccc1)(c1ccccc1)[C@@H]1CCN(CCc2ccc3c(c2)CCO3)C1	inactive	inactive		inactive	inactive	inactive	inactive				inactive	inactive		inactive	inactive		inactive			
Cc1oc2c(NC(=O)c3c(Cl)cccc3Cl)cccc2c1C(C)(C)O	inactive	8.63 µM (active)	inactive			inactive	inactive			21.9 µM (active)	inactive		inactive		inactive	inactive	38.9 µM (active)	inactive		inactive

Reference: PubChem BioAssay (Tox21)
